# The source made the active and inactive calls. The calls were made as follows: active = hit-call score of the fitted dose curve at least 0.9, where 1 is the maximum; inactive = score below 0.9.
# How the values were obtained:
# [1] = target: Bile acid receptor (Homo sapiens) (UniProt Q96RI1); assay: ATG_IR1_CIS: Attagene CIS-FACTORIAL HepG2 Assay for human Nuclear Receptor Subfamily 1 Group H Member 4 (NR1H4), IR1 submotif (AID 2282946); settings: IR1 reporter transcription, actives raise or lower the signal
# Bile acid receptor (Homo sapiens), sequence (Q96RI1 whole entry, looked up): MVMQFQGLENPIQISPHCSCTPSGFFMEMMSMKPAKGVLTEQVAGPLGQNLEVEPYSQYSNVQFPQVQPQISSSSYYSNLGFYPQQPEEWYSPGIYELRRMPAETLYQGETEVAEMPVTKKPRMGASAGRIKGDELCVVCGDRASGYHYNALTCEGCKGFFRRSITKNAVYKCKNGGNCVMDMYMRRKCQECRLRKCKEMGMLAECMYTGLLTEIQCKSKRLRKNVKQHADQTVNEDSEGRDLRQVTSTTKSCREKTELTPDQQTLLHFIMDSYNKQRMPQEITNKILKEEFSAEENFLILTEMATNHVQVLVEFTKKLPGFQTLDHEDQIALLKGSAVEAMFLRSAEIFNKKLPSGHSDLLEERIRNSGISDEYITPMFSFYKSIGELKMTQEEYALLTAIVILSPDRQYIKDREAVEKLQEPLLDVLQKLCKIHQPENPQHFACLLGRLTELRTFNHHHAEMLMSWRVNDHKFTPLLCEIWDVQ
# Outline: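 Transient MRTU transfection, HepG2; 24 h dosing; RNA → RT-PCR → 6-FAM primer extension → HpaI digest → capillary electrophoresis fluorescence. Gain/loss of signal fitted relative to DMSO.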
# [2] = ATG_GRE_CIS: Attagene CIS-FACTORIAL HepG2 Assay for human Glucocorticoid Response Elements (GRE) (AID 2282947); settings: HepG2 GRE cis-reporter, Attagene multiplex mRNA; actives raise or lower the signal
# Outline: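 Following 24 h chemical exposure of transiently transfected HepG2 cells, total RNA was reverse-transcribed and reporter cDNA amplified, fluorescently labelled and sized by capillary electrophoresis. Signal gain or loss was fitted relative to DMSO vehicle.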
# [3] = ATG_ISRE_CIS: Attagene CIS-FACTORIAL HepG2 Assay for human Interferon Regulatory Factor 1 (IRF1) binding to an Interferon-Stimulated Response Element (ISRE) (AID 2282948); settings: HepG2 ISRE cis-reporter (Attagene), mRNA transcription readout; actives raise or lower the signal
# Outline: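 Transiently transfected HepG2 cells carrying cis-element reporter units, dosed 24 hours. Reporter mRNA quantified by RT-PCR, fluorescent primer extension, HpaI digestion and capillary electrophoresis. Bidirectional fitting relative to DMSO.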
# [4] = ATG_M_32_CIS: Attagene CIS-FACTORIAL HepG2 Assay for M32 Transcription Factor (Internal Marker) (AID 2282949); settings: HepG2 Attagene cis-factorial M32 reporter, mRNA; actives raise or lower the signal;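 also: background control marker of the multiplexed CIS panel rather than a real target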
# Outline: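 HepG2 cells transiently transfected with multiplexed cis-regulated reporter units, dosed 24 h. Reporter mRNA quantified by RT-PCR, 6-FAM labelling, HpaI digestion and capillary electrophoresis; bidirectional fit vs DMSO.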
# [5] = ATG_M_06_CIS: Attagene CIS-FACTORIAL HepG2 Assay for M06 Transcription Factor (Internal Marker) (AID 2282950); settings: HepG2 Attagene CIS-FACTORIAL M06 internal marker reporter; actives raise or lower the signal
# Outline: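 Cells (HepG2, transiently carrying cis-driven reporter units) receive chemical for 24 h before RNA isolation. Reporter cDNA is PCR-amplified, FAM-labelled by primer extension, HpaI-digested and sized on a capillary analyser.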
# [6] = target: Hypoxia-inducible factor 1-alpha (Homo sapiens) (UniProt Q16665); assay: ATG_HIF1a_CIS: Attagene CIS-FACTORIAL HepG2 Assay for human Hypoxia Inducible Factor 1 (HIF1A) (AID 2282951); settings: HepG2 Attagene cis-factorial HIF1a reporter transcription; actives raise or lower the signal
# Hypoxia-inducible factor 1-alpha (Homo sapiens), sequence (Q16665 whole entry, looked up): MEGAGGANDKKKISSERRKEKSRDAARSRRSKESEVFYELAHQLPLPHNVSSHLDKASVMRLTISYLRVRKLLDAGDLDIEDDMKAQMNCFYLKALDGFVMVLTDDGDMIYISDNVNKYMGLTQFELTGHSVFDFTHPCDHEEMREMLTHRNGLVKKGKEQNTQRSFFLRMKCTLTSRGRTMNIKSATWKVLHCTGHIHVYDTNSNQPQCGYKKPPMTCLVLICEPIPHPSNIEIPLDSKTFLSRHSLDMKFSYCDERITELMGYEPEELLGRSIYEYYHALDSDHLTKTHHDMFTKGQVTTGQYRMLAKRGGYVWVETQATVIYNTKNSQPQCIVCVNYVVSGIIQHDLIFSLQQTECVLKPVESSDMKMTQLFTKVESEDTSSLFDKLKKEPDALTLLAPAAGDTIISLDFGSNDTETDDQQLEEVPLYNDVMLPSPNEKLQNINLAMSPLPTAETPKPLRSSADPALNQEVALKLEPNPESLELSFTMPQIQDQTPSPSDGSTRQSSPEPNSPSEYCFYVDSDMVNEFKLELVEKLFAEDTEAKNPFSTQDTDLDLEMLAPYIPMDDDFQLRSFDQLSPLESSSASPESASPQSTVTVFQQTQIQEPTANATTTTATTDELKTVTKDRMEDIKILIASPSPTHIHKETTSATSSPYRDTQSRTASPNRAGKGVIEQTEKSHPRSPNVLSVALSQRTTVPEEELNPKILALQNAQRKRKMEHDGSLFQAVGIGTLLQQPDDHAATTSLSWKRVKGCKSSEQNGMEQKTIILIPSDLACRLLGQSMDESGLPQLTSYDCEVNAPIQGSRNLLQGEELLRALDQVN
# Outline: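 HepG2 cells transiently transfected with multiple cis-regulated reporter transcription units measure endogenous transcription factor activity. After 24 h exposure, reporter mRNA is quantified by RT-PCR with 6-FAM labelling, HpaI digestion and capillary electrophoresis. Bidirectional fitting against DMSO.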
# [7] = target: Hepatocyte nuclear factor 6 (Homo sapiens) (UniProt Q9UBC0); assay: ATG_HNF6_CIS: Attagene CIS-FACTORIAL HepG2 Assay for human Hepatocyte Nuclear Factor 6 (HNF6) (AID 2282952); settings: HepG2 Attagene cis-factorial HNF6 reporter transcription; actives raise or lower the signal
# Hepatocyte nuclear factor 6 (Homo sapiens), sequence (Q9UBC0 whole entry, looked up): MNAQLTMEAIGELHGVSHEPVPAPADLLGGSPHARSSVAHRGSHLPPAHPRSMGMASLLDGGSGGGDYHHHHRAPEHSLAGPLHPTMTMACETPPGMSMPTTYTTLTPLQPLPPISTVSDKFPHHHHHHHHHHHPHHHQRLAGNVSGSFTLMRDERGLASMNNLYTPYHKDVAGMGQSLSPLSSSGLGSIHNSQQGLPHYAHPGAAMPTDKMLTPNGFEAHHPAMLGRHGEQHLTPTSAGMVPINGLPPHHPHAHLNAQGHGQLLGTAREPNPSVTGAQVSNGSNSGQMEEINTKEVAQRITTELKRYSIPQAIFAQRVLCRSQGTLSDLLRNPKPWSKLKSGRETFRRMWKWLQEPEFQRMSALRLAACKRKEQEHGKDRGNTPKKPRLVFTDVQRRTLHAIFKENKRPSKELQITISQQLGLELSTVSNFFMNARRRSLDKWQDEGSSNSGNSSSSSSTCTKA
# Outline: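 Transiently transfected HepG2 cells expressing cis-regulated reporter transcription units were exposed to chemical for 24 h in a 24-well format. Reporter transcript abundance was determined by fluorescence capillary electrophoresis.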
# [8] = target: Heat shock factor protein 1 (Homo sapiens) (UniProt Q00613); assay: ATG_HSE_CIS: Attagene CIS-FACTORIAL HepG2 Assay for human Heat Shock Transcription Factor 1 (HSE) (AID 2282953); settings: HepG2 HSE cis-reporter, Attagene RNA transcription; actives raise or lower the signal
# Heat shock factor protein 1 (Homo sapiens), sequence (Q00613 whole entry, looked up): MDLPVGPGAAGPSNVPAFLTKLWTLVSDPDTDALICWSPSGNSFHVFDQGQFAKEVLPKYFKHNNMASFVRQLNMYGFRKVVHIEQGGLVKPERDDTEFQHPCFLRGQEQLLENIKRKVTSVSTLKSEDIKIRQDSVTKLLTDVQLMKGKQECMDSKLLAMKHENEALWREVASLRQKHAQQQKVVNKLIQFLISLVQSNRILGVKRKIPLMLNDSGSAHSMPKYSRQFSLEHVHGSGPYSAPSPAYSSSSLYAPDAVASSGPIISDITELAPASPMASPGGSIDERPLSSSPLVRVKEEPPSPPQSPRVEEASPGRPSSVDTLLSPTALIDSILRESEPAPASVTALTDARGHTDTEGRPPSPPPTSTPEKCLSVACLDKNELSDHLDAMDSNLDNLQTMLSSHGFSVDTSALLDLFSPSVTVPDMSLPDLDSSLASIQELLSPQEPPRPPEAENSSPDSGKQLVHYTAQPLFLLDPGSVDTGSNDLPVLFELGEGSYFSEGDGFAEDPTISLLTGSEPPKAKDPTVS
# Outline: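 Liver-derived HepG2 cells carry transiently introduced multiple reporter units governed by cis promoters. Reporter RNA measured 24 h post-dose through reverse transcription, PCR amplification, fluorescent labelling and capillary electrophoresis, normalised to DMSO.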
# [9] = ATG_MRE_CIS: Attagene CIS-FACTORIAL HepG2 Assay for human Metal Responsive Element (MRE) (AID 2282954); settings: HepG2 MRE cis-reporter transcription, Attagene multiplex; actives raise or lower the signal
# Outline: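 Step one: transfect HepG2 with cis-regulated reporter units. Step two: dose 24 h. Step three: isolate RNA, RT-PCR, 6-FAM label, HpaI digest, capillary electrophoresis. Fit bidirectionally to DMSO.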
# [10] = target: Paired box protein Pax-6 (Homo sapiens) (UniProt P26367); assay: ATG_Pax6_CIS: Attagene CIS-FACTORIAL HepG2 Assay for human Paired Box 6 (PAX6) (AID 2282956); settings: HepG2 CIS-FACTORIAL PAX6 reporter transcription, RNA readout; actives raise or lower the signal
# Paired box protein Pax-6 (Homo sapiens), sequence (P26367 whole entry, looked up): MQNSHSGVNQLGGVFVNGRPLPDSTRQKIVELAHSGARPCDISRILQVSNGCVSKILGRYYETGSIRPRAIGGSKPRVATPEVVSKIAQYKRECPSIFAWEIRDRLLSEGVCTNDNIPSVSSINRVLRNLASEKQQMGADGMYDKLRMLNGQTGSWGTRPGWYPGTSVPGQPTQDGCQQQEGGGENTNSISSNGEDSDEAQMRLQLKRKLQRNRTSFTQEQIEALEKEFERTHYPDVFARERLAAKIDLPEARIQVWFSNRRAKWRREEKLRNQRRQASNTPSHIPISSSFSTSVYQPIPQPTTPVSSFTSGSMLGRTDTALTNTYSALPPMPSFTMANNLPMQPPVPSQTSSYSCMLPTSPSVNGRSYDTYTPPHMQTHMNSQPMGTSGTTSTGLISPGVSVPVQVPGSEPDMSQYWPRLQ
# Outline: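 HepG2 cells transiently transfected with cis-promoter-driven multiplexed reporter units sensing endogenous transcription factor activity; 24 h chemical exposure. Reporter mRNA quantified by RT-PCR, 6-FAM labelling, HpaI digestion and capillary electrophoresis; bidirectional fit versus DMSO baseline.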
# [11] = ATG_PXRE_CIS: Attagene CIS-FACTORIAL HepG2 Assay for human Pregnane X Receptor Element (PXRE) (AID 2282957); settings: HepG2 Attagene CIS-FACTORIAL PXRE reporter, mRNA; actives raise or lower the signal
# Outline: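 Cis-element reporter mRNA in human hepatoma HepG2 cells is measured 24 h post-dosing by RT-PCR, primer-extension labeling and capillary electrophoresis; gain or loss of signal is fitted relative to DMSO.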
# [12] = ATG_PPRE_CIS: Attagene CIS-FACTORIAL HepG2 Assay for human Peroxisome Proliferator-activated Response Element (PPRE) (AID 2282958); settings: HepG2 PPRE cis-element reporter, Attagene transcription factor profiling; actives raise or lower the signal
# Outline: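 HepG2 cells are transiently transfected with multiplexed cis-promoter reporter units to report endogenous PPAR activity. After 24 h dosing, reporter mRNA is read by RT-PCR and capillary electrophoresis. Fitting is bidirectional against DMSO.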
# [13] = ATG_RORE_CIS: Attagene CIS-FACTORIAL HepG2 Assay for human RAR-related Orphan Receptor Element (RORE) (AID 2282959); settings: HepG2 Attagene cis-factorial RORE reporter, mRNA; actives raise or lower the signal
# Outline: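 HepG2 cells carrying transiently transfected cis-regulated reporter units; RORE-driven reporter mRNA quantified 24 h post-dosing by RT-PCR, 6-FAM primer extension, HpaI digestion and capillary electrophoresis. Bidirectional fit versus DMSO.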
# [14] = ATG_Sox_CIS: Attagene CIS-FACTORIAL HepG2 Assay for human SRY-box transcription factor (SOX) (AID 2282960); settings: HepG2 Attagene cis-factorial SOX reporter, mRNA; actives raise or lower the signal
# Outline: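 HepG2 cells transiently transfected with multiple cis-regulated reporter units, then dosed for 24 h. Reporter mRNA quantified by RT-PCR, fluorescent labelling, HpaI digestion and capillary electrophoresis; bidirectional fit versus DMSO.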
# [15] = target: Transcription factor Sp1 (Homo sapiens) (UniProt P08047); assay: ATG_Sp1_CIS: Attagene CIS-FACTORIAL HepG2 Assay for human Specificity Protein 1 (Sp1) (AID 2282961); settings: HepG2 Sp1 cis-reporter transcription, actives raise or lower the signal
# Transcription factor Sp1 (Homo sapiens), sequence (P08047 whole entry, looked up): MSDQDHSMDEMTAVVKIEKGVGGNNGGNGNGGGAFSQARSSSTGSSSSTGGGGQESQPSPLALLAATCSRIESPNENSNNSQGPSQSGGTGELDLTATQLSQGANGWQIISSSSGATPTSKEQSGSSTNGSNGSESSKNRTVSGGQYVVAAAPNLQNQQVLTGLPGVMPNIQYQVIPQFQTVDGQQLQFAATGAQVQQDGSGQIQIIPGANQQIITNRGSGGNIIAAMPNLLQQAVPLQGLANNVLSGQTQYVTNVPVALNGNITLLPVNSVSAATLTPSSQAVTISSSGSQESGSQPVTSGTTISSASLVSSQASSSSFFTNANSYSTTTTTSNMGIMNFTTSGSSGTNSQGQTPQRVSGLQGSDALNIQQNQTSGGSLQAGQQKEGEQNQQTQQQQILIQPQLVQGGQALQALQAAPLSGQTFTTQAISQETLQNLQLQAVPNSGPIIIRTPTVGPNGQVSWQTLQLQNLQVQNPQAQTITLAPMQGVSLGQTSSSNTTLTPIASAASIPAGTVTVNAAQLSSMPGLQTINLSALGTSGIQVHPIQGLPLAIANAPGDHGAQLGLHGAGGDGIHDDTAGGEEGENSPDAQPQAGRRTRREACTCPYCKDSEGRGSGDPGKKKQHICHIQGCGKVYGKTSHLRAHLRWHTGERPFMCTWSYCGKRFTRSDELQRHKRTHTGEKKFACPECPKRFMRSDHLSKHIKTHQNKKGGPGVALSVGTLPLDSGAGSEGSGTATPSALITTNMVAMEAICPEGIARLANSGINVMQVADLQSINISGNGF
# Outline: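 HepG2 cells transiently transfected with multiplexed cis-regulated reporter constructs, chemical exposure 24 h. Reporter mRNA quantified by RT-PCR with capillary electrophoresis; bidirectional fit relative to DMSO.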
# [16] = target: Signal transducer and activator of transcription 3 (Homo sapiens) (UniProt P40763); assay: ATG_STAT3_CIS: Attagene CIS-FACTORIAL HepG2 Assay for human Signal Transducer and Activator of Transcription 3 (STAT3) (AID 2282963); settings: HepG2, Attagene cis-factorial STAT3 reporter transcription; actives raise or lower the signal
# Signal transducer and activator of transcription 3 (Homo sapiens), sequence (P40763 whole entry, looked up): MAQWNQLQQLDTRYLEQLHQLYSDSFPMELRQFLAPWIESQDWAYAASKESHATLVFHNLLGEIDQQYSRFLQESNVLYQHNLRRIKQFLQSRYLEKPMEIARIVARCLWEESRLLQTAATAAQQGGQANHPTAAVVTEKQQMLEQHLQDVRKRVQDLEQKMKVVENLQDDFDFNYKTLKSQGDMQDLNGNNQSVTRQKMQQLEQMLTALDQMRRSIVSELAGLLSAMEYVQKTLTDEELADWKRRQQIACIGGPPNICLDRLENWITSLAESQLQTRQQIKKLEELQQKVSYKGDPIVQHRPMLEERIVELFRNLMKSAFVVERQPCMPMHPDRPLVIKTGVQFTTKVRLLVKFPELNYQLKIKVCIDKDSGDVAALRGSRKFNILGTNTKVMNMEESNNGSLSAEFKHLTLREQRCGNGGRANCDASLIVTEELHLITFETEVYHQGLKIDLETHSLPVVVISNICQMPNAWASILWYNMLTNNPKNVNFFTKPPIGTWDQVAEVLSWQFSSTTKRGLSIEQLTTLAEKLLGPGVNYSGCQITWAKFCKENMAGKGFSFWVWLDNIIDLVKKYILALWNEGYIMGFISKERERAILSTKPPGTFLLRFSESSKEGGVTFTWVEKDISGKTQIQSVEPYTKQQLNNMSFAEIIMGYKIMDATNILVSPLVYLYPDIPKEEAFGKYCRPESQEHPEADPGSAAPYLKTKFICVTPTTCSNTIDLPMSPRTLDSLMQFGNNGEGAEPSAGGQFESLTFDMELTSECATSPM
# Outline: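 Transcript-level reporter assay. HepG2 transient MRTU transfection, 24 h exposure, fluorescence detection after RT-PCR and CE; DMSO baseline.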
# [17] = ATG_TA_CIS: Attagene CIS-FACTORIAL HepG2 Assay for human TA Basal Promoter (AID 2282964); settings: HepG2 Attagene CIS-factorial TA basal promoter reporter; actives raise or lower the signal
# Outline: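 Background internal-marker endpoint from a 52-component HepG2 cis-reporter panel. Cells treated 24 h; reporter transcripts quantified via RT-PCR and CE fluorescence against DMSO baseline.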
# [18] = ATG_TCF_b_cat_CIS: Attagene CIS-FACTORIAL HepG2 Assay for human T-Cell-Factor with beta-catenin (TCF/b-cat) (AID 2282965); settings: HepG2 TCF/beta-catenin cis-reporter transcription, actives raise or lower the signal
# Outline: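 In this cis-format system, transfected HepG2 cells report endogenous transcription factor activity. Readout after 24 h exposure is reporter transcript abundance from RT-PCR and capillary electrophoresis, analysed for gain or loss of signal versus DMSO.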
# [19] = ATG_SREBP_CIS: Attagene CIS-FACTORIAL HepG2 Assay for human Sterol Regulatory Element Binding (SREBP) (AID 2282962); settings: HepG2 Attagene cis-factorial SREBP reporter, mRNA; actives raise or lower the signal
# Outline: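 HepG2 cells transiently transfected with multiplexed cis-promoter reporter units sensing endogenous transcription factors; reporter mRNA measured 24 h after dosing by RT-PCR, 6-FAM labeling, HpaI digestion and capillary electrophoresis. Bidirectional fit versus DMSO.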
# [20] = ATG_PBREM_CIS: Attagene CIS-FACTORIAL HepG2 Assay for human Phenobarbital-responsive Enhancer Module (PBREM) (AID 2282955); settings: HepG2 PBREM cis-reporter, Attagene multiplexed transcription; actives raise or lower the signal
# Outline: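 HepG2 cells transiently transfected with multiple cis-regulated reporter units measure endogenous transcription factor activity; 24 h compound exposure. Reporter mRNA quantified by RT-PCR, fluorescent labelling, HpaI digestion and capillary electrophoresis; bidirectional fit versus DMSO.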
smiles,measurement,setting,value
IC(I)I,outcome,[1],inactive
same,outcome,[2],inactive
same,outcome,[3],inactive
same,outcome,[4],inactive
same,outcome,[5],inactive
same,outcome,[6],inactive
same,outcome,[7],inactive
same,outcome,[8],inactive
same,outcome,[9],inactive
same,outcome,[10],inactive
same,AC50,[11],5.98 µM (active)
same,outcome,[12],inactive
same,outcome,[13],inactive
same,outcome,[14],inactive
same,outcome,[15],inactive
same,outcome,[16],inactive
same,outcome,[17],inactive
same,outcome,[18],inactive
COc1cc(C(C)C)ccc1C,outcome,[1],inactive
same,outcome,[2],inactive
same,outcome,[3],inactive
same,outcome,[4],inactive
same,outcome,[5],inactive
same,outcome,[6],inactive
same,outcome,[7],inactive
same,outcome,[8],inactive
same,outcome,[9],inactive
same,outcome,[10],inactive
same,outcome,[11],inactive
same,outcome,[12],inactive
same,outcome,[14],inactive
same,outcome,[15],inactive
same,outcome,[19],inactive
same,outcome,[16],inactive
same,outcome,[17],inactive
CC(C)(C)c1ccc(C(=O)O)cc1,outcome,[1],inactive
same,outcome,[2],inactive
same,outcome,[3],inactive
same,outcome,[4],inactive
same,outcome,[5],inactive
same,outcome,[6],inactive
same,outcome,[7],inactive
same,outcome,[8],inactive
same,outcome,[9],inactive
same,outcome,[10],inactive
same,outcome,[11],inactive
same,outcome,[12],inactive
same,outcome,[13],inactive
same,outcome,[14],inactive
same,outcome,[15],inactive
same,outcome,[19],inactive
same,outcome,[16],inactive
same,outcome,[17],inactive
same,outcome,[18],inactive
CCN(CCC#N)c1ccc(N=Nc2ccc([N+](=O)[O-])cc2)cc1,outcome,[1],inactive
same,outcome,[2],inactive
same,outcome,[3],inactive
same,outcome,[4],inactive
same,outcome,[5],inactive
same,outcome,[6],inactive
same,outcome,[7],inactive
same,outcome,[9],inactive
same,outcome,[20],inactive
same,outcome,[10],inactive
same,outcome,[11],inactive
same,outcome,[12],inactive
same,outcome,[13],inactive
same,outcome,[14],inactive
same,outcome,[15],inactive
same,outcome,[19],inactive
same,outcome,[16],inactive
same,outcome,[17],inactive
same,outcome,[18],inactive
NC(=S)NNC(N)=S,outcome,[1],inactive
same,outcome,[2],inactive
same,outcome,[3],inactive
same,outcome,[4],inactive
same,outcome,[5],inactive
same,outcome,[6],inactive
same,outcome,[7],inactive
same,outcome,[8],inactive
same,outcome,[9],inactive
same,outcome,[10],inactive
same,outcome,[11],inactive
same,outcome,[12],inactive
same,outcome,[13],inactive
same,outcome,[14],inactive
same,outcome,[15],inactive
same,outcome,[16],inactive
same,outcome,[17],inactive
same,outcome,[18],inactive
O=C(Nc1ccc([N+](=O)[O-])cc1)Nc1ccc([N+](=O)[O-])cc1 (tested in a mixture with another compound),outcome,[1],inactive
same,outcome,[2],inactive
same,outcome,[3],inactive
same,outcome,[4],inactive
same,outcome,[5],inactive
same,outcome,[6],inactive
same,outcome,[7],inactive
same,outcome,[8],inactive
same,outcome,[9],inactive
same,outcome,[10],inactive
same,outcome,[11],inactive
same,outcome,[13],inactive
same,outcome,[14],inactive
same,outcome,[15],inactive
same,outcome,[19],inactive
same,outcome,[16],inactive
same,outcome,[17],inactive
same,outcome,[18],inactive
Nc1ccccc1[N+](=O)[O-],outcome,[1],inactive
same,outcome,[2],inactive
same,outcome,[3],inactive
same,outcome,[4],inactive
same,outcome,[5],inactive
same,outcome,[6],inactive
same,outcome,[7],inactive
same,outcome,[8],inactive
same,outcome,[9],inactive
same,outcome,[10],inactive
same,outcome,[11],inactive
same,outcome,[13],inactive
same,outcome,[14],inactive
same,outcome,[15],inactive
same,outcome,[19],inactive
same,outcome,[16],inactive
same,outcome,[17],inactive
same,outcome,[18],inactive
